Test results published in PubChem BioAssay (NCATS).
Values without a mark were called inactive. Inconclusive results are not listed. Active and inactive are the calls of the source. Unless noted, the call rests on the fitted dose curve; in most records, active means well fitted curve in either direction with a large enough effect (not every such curve was filed as active); inconclusive means small, poorly fitted or top-dose-only effect, or another doubt; inactive means flat fitted curve, though single readings scatter.

Columns and labels:
[1] = biological target: Lysosomal acid glucosylceramidase (Homo sapiens) (UniProt P04062); assay: Glucocerebrosidase-p2 (AID 348; in the data active means potency below about 10 µM; further: potency means the concentration at half of the fitted maximal effect); conditions: purified GBA, blue fluorogenic substrate, 40 min
How it was run: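 Normal human glucocerebrosidase (0.2 nM) with blue fluorogenic substrate (80 uM final) in citrate/phosphate pH 5.9 with 10mM sodium taurocholate, 0.01% tween-20; 40 min RT, NaOH/glycine stop; fluorescence Ex 365/Em 440; AC50 from a titration from 0.6 nM upwards.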

[2] = AP1 Signaling Pathway (AID 357); conditions: ME-180 AP-1-bla reporter, EGF-induced, beta-lactamase ratio, 5 h; at 7.69 µM (top of the series) unless noted;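 further: ME-180 reporter cells stimulated with EGF at its EC50 level; on the % scale 0 is the no-effect control and ±100 the full control effect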
How it was run: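 AP-1-bla ME-180 cells, Opti-MEM + 0.5% dialyzed FBS, plated overnight 37 °C. Cpd titration + EC50 EGF, 5 h 37 °C. CCF4 2.5 h RT; ex 405, em 460/530 ratio → %activity, AC50.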

[3] = biological target: Cytochrome P450 1A2 (Homo sapiens) (UniProt P05177); assay: p450-cyp1a2 (AID 410; calls by dose curve; further: potency means the concentration at half of the fitted maximal effect;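 on activity change, negative = inhibition: -100% = full effect of reference inhibitor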); conditions: recombinant CYP1A2, luciferin-ME demethylation, luminescence; series mostly up to 11.4 µM
How it was run: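 20nM CYP1A2, 100uM Luciferin-ME (=Km), 100mM KPO4; cpd 10 min RT; +NADPH regen, 60 min RT; stop/detect 20 min; luminescence. Normalized to furafylline 57 uM = full inhibition.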

[4] = NFAT Signaling Pathway (AID 444); conditions: Jurkat NFAT-bla M1, carbachol, beta-lactamase ratio, 5 h; at 7.69 µM (top of the series) unless noted;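 further: carbachol stimulus at about its EC50 of 1 µM final; on the % scale 0 is the no-effect control and ±100 the full control effect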
How it was run: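 Read-out: CCF4 FRET ratio (460 nm/530 nm) after 1 h RT dye loading, used for %activity and AC50 from titration series. Cells: Jurkat NFAT-β-lactamase/M1 line, treated with compound plus 1 uM carbachol for 5 h, 37 °C.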

[5] = Stat Signaling Pathway (AID 446); conditions: ME-180 (cervical carcinoma) SIE beta-lactamase reporter, IL-6 stimulated, 5 h; at 7.69 µM (top of the series) unless noted;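 further: ME-180 cervical cancer cells given 40 pM IL-6 alongside compound; SIE-controlled beta-lactamase reporter measured as 460/530 nm FRET emission ratio; on the % scale 0 is the no-effect control and ±100 the full control effect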
How it was run: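 Emission at 460 and 530 nm (excitation 405 nm) reports SIE-controlled beta-lactamase in ME-180 cells. Cells received compound with 40 pM IL-6 for 5 hrs at 37 C; data scaled between 300 pM IL-6 and 125 nM JAK-inhibitor controls.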

[6] = biological target: Glucocorticoid receptor (Homo sapiens) (UniProt P04150); assay: GR-GFP Redistribution (AID 450;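 active means compounds whose dose series gives a full or clear partial fitted curve of increased nuclear translocation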; further: potency means the concentration at half of the fitted maximal effect); conditions: U2OS GR-GFP nuclear translocation, laser cytometry, 2 h
[7] = biological target: Glucocorticoid receptor (Homo sapiens) (UniProt P04150); assay: GR-EFC Redistribution (AID 451; calls by dose curve; further: potency means the concentration at half of the fitted maximal effect); conditions: CHO-K1 GR-EFC translocation, beta-gal luminescence, 2 h
How it was run: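 Translocation of GR-ED fusion to nuclear EA restores b-gal, read by luminescence after 1 h room-temperature detection. Engineered CHO-K1 biosensor cells, 1,000/well, exposed 2 h at 37 C to titrations up to 46 uM final.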

[8] = biological target: Mitogen-activated protein kinase 10 (Mus musculus) (UniProt Q61831); assay: JNK3 AlphaScreen Assay (AID 530); conditions: JNK3 lysate, c-Jun phosphorylation; series mostly up to 11.4 µM;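 further: kinase came from lysate of stimulated human HepG2 cells; signal reports phosphorylation of biotinylated GST-cJun 1-79 at Ser73 with 10 µM ATP; on the % scale 0 is the no-effect control and ±100 the full control effect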
How it was run: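 Kinase buffer: 20 mM Tris-HCl pH 7.6, 10 mM MgCl2, 1 mM DTT, 0.1 mM Na3VO4, 0.01% Tween-20; ATP 10 uM. Substrate biotin-GST-cJun(1-79), enzyme from activated HepG2 lysates. Detection by Ser73 phospho-antibody AlphaScreen.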

[9] = biological target: 3',5'-cyclic-AMP phosphodiesterase 4B (Homo sapiens) (UniProt Q07343); assay: qHTS Assay for Inhibitors of PDE-IV (AID 607; active means well fitted activation curve with a large enough effect in the main read-out, with a control signal flat, not every such curve was filed as active; further: % of control where 0% means no effect); conditions: HEK293 ACTOne CNG channel cells, membrane potential fluorescence; series mostly up to 22.9 µM
How it was run: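 The readout is membrane depolarisation from a cAMP-sensing CNG channel, detected with a potential dye at ex 535/em 590. Cells were HEK293-derived (endogenous PDE-IV) at 1000 cells/well, titrated up to 22.9 uM final.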

Chain of Glucocorticoid receptor (Homo sapiens) (P04150 whole entry, looked up, the tested form may be a part): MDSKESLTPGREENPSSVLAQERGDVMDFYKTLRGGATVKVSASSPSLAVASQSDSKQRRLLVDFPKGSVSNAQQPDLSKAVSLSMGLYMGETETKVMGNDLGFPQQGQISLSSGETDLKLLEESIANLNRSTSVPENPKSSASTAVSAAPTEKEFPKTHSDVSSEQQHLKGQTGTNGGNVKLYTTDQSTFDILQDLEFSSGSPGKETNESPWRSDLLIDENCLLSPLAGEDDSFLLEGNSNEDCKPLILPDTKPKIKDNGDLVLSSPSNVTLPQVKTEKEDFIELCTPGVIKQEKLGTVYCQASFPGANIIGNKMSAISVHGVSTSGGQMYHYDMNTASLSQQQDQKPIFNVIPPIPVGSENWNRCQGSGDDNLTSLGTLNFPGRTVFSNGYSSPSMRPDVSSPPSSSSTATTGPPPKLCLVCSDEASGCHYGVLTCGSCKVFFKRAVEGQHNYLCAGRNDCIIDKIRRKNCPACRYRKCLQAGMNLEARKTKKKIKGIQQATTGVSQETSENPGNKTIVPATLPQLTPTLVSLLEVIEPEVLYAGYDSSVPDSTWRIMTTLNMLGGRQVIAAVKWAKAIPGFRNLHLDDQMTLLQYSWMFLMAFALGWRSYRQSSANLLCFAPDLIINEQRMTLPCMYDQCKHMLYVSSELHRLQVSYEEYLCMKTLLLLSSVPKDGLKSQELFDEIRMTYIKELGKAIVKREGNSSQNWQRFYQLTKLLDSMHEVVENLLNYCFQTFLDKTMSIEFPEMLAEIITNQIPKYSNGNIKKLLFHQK
Chain of Lysosomal acid glucosylceramidase (Homo sapiens) (P04062 whole entry, looked up): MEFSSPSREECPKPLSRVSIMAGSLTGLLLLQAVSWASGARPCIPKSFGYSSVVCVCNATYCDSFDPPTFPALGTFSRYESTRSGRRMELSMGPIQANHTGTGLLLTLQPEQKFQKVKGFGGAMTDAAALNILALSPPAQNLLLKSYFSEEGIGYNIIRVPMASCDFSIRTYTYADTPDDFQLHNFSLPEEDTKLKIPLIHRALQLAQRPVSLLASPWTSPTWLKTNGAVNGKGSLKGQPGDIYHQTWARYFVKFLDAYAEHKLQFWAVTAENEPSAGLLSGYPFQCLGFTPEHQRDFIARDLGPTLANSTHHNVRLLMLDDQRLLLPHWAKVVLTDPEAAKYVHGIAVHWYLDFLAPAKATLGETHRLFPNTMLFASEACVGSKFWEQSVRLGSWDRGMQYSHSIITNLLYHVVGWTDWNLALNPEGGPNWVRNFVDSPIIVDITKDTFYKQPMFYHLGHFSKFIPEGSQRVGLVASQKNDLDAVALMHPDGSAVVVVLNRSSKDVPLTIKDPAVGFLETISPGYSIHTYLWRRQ
Chain of Cytochrome P450 1A2 (Homo sapiens) (P05177 whole entry, looked up): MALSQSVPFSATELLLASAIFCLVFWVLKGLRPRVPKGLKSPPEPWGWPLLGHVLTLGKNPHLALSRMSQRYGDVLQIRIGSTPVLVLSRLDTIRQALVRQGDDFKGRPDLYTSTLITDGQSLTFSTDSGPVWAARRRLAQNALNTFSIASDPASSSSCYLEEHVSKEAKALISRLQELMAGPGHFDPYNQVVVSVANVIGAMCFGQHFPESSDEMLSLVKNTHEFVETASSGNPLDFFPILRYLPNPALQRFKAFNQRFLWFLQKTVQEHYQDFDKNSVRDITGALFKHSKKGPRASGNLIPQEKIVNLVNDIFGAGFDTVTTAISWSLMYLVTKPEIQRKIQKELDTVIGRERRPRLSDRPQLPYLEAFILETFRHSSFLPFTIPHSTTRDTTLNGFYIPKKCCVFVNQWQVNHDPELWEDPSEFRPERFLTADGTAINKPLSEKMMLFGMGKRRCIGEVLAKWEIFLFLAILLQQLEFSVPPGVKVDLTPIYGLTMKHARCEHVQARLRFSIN
Chain of 3',5'-cyclic-AMP phosphodiesterase 4B (Homo sapiens) (Q07343 whole entry, looked up): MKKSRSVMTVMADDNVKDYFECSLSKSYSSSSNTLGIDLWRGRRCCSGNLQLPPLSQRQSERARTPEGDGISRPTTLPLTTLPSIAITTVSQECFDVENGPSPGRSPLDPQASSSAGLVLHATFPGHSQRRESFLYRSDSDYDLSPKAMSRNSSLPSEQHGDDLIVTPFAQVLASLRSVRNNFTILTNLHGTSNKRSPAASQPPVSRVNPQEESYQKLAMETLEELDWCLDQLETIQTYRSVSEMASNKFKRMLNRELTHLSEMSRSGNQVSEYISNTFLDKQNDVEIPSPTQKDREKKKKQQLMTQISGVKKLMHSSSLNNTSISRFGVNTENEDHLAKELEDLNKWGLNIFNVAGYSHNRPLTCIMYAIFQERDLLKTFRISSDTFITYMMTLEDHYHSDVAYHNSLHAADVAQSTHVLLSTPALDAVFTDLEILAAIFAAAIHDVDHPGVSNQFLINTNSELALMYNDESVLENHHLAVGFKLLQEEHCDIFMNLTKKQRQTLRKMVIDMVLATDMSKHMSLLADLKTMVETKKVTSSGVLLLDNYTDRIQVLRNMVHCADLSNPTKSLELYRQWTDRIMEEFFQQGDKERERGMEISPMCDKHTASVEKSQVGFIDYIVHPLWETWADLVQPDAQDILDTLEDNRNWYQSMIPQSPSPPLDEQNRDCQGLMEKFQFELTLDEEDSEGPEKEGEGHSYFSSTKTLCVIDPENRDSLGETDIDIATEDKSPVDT

Compound | Potency [1] | activity change, negative = inhibition [2] | Potency [3] | activity change, negative = inhibition [4] | activity, negative = inhibition [5] | Potency [6] | Potency [7] | Potency [8] | Potency [9] | activity change, negative = inhibition [3]
O=C1CC[C@H](NC(=O)c2ccccc2)C(=O)N1 | > 11.4 µM | 5.12% | inactive | 4.46% | 2.96% | > 46 µM | > 9.22 µM | inactive | inactive | –
Cc1ccc(S(=O)(=O)NC(=O)OC23COCN2COC3)cc1 | > 11.4 µM | 8.05% | inactive | 27.6% | 15.3% | > 46 µM | > 9.22 µM | inactive | inactive | –
CN(C)c1ccc(C2N([C@H](C#N)c3ccc(N(C)C)cc3)CCCN2[C@@H](C#N)c2ccc(N(C)C)cc2)cc1 (stereo not given in full) | > 11.4 µM | 0.74% | 5.01 µM (active) | -11.3% | 6.93% | > 46 µM | > 9.22 µM | inactive | inactive | –
Cc1c(C)c(C)c(CC2(C)CSC2)c(CC2(C)CSC2)c1C | > 11.4 µM | 10.3% | inactive | 0.756% | 6.86% | > 46 µM | > 9.22 µM | inactive | inactive | –
O=C(O)[C@H](CCc1ccccc1)N1C(=O)c2ccccc2C1=O | > 11.4 µM | -11.9% | – | -3.82% | 8.91% | > 46 µM | > 9.22 µM | inactive | inactive | -9.6% [at 2.29 µM]
N=C(N)SCCc1ccncc1 | > 11.4 µM | 3.09% | – | -0.295% | 3.81% | > 46 µM | > 9.22 µM | inactive | inactive | -17.8% [at 2.29 µM]
C/C(=N/Nc1nc(C)cc(=O)[nH]1)C(=O)O | > 11.4 µM | 1.69% | inactive | 1.78% | -0.204% | > 46 µM | > 9.22 µM | inactive | inactive | –
CC(C)(N=NC(C)(C)C1=NCCN1)C1=NCCN1 | > 11.4 µM | 3.01% | inactive | 7.08% | 3.73% | > 46 µM | > 9.22 µM | inactive | inactive | –
Nc1nc(SCc2ccccc2Cl)cc(C(=O)O)n1 | > 11.4 µM | -13.8% | – | 1.52% | 4.58% | > 46 µM | > 9.22 µM | inactive | inactive | 6.2% [at 2.29 µM]
CC(C)CN=C(N)N=C(N)N | > 11.4 µM | 6.14% | inactive | 11.1% | 1.4% | > 46 µM | > 9.22 µM | inactive | inactive | –
[O-][N+](CCO)(CCO)c1ncnc2nc[nH]c12 | > 11.4 µM | 1.99% | inactive | -3.2% | -1.19% | > 46 µM | > 9.22 µM | inactive | inactive | –
COc1ccc2c3c([nH]c2c1)[C@H]1C[C@@H]2[C@@H](C[C@@H](O)[C@H](OC)[C@H]2C(=O)O)CN1CC3 | > 11.4 µM | -5.49% | inactive | 0.887% | -7.32% | > 46 µM | > 9.22 µM | inactive | inactive | –
O=C1CN2CCN(CC2)CC(=O)Nc2ccc(cc2)S(=O)(=O)c2ccc(cc2)NC(=O)CN2CCN(CC2)CC(=O)Nc2ccc(cc2)S(=O)(=O)c2ccc(cc2)N1 | > 11.4 µM | 5.33% | inactive | 5.58% | 12.3% | > 46 µM | > 9.22 µM | inactive | inactive | –
Cc1cc(Cc2c(C)c(C)c(Cc3cc(C)cc(C(C)(C)C)c3O)c(C)c2C)c(O)c(C(C)(C)C)c1 | > 11.4 µM | -8.57% | – | 14.4% | 6.62% | > 46 µM | > 9.22 µM | inactive | inactive | 5% [at 2.29 µM]
CC(C)C(=O)Cc1ccc2ccccc2n1 | > 11.4 µM | -4.8% | 3.16 µM (active) | 12.2% | 3.27% | > 46 µM | > 9.22 µM | inactive | inactive | –
